Compound activity from PubChem.
CHRM1 agonist: activates human CHRM1 receptor; P11229; CHO-K1 hM1, Fluo-8 calcium fluorescence, agonist mode; 0% DMSO, 100% acetylcholine EC100; activation, % at 3 µM; 0.33% of 360,000 active;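 active = activation above the run's mean compound activation plus 3 SD, cut at about 16% in these data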;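 note: peak over basal fluorescence ratio within a 140 s kinetic read after compound addition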
Target sequence (P11229 whole entry, looked up): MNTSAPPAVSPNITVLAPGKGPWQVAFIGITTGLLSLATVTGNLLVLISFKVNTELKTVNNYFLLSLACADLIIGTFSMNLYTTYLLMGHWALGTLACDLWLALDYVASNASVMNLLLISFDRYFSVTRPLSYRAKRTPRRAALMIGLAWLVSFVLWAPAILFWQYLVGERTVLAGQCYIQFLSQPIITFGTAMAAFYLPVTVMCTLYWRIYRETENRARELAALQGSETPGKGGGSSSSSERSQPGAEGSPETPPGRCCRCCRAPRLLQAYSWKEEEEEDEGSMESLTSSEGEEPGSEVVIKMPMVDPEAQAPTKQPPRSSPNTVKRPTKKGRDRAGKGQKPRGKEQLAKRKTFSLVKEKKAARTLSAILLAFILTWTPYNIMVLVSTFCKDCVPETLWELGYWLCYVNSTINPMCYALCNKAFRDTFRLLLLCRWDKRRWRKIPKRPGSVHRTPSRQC
CHRM1 antagonist: human CHRM1 antagonism. 1.3% of 360,000 active. inhibition, % at 3 µM. CHO-K1 hM1, Fluo-8 calcium fluorescence, ACh EC80 antagonist. AID 588852. P11229;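 active = percent inhibition above its own plate's cutoff, namely the mean of that plate's compound wells plus 3 SD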;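 note: peak over basal fluorescence ratio during 140 s after agonist addition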
CHO-K1 Ca ag: counter-screen for M1 agonists: effect in parental CHO-K1 cells; 0.48% of 360,000 active; activation, % at 3 µM; Fluo-8 calcium fluorescence; scaled to maximal ATP response, vehicle zero; in the data active = activation above about 15%;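 note: untransfected CHO-K1 host cells lacking M1 receptor as counterscreen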
CHO-K1 Ca antag: nonselective inhibitor or artifact in parental CHO-K1 cells. ATP-induced calcium, Fluo-8 fluorescence. 0.6% of 360,000 active. inhibition, % at 3 µM. AID 602250;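 active = inhibition above a per-plate cutoff, the plate's mean sample inhibition plus 3 SD, cut at about 24% in these data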
CHO-K1 Ca PAM: counter-screen for M1 PAMs: effect in parental CHO-K1 cells | AID 602247 | 0.02% of 360,000 active | ATP EC20, Fluo-8 calcium fluorescence; 0% at ATP EC20, 100% at ATP max | activation, % at 3 µM;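 active = activation above the run cutoff, the mean activation of all test compounds plus 3 SD, cut at about 40% in these data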;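 note: peak over basal fluorescence ratio in a 140 s read after ATP addition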
M1 PAM: potentiates human M1 receptor response to acetylcholine; 0.088% of 360,000 active; activation, % at 3 µM; P11229; CHO-K1 hM1, Fluo-8 calcium fluorescence, ACh EC20; 0% = ACh EC20, 100% = maximal ACh; AID 588819; in the data active = activation above about 19%, passing the limit was not always enough
Hits are given with their value; . = inactive. Sampled rows, rich in hits. Any-hit rate of the full collection: about 2.3%.

SMILES	CHRM1 agonist	CHRM1 antagonist	CHO-K1 Ca ag	CHO-K1 Ca antag	CHO-K1 Ca PAM	M1 PAM
CCOc1ccc(NCc2cccn2-c2nnc(N3CCC(C(=O)NCCCN4CCCCC4)CC3)s2)cc1	.	63.3	.	.	.	.
C=CCNC(=O)c1ccc2c(c1)nnn2C	.	.	.	.	.	.
C[C@]12CCC(=O)C=C1CC[C@@H]1[C@@H]2CC[C@@]2(C)[C@H]1CC[C@@]21CCC(=O)O1	.	31	.	.	.	.
COC(=O)CCn1c(C)cc(C(=O)COc2ccccc2C(N)=O)c1C	.	.	18	.	.	.
c1ccc(C(c2ccccc2)c2noc(CN3CCN(C4CCCC4)CC3)n2)cc1	.	60	15	.	.	.
CCOC(=O)C1=C(COC(=O)c2cc(Br)c(Br)s2)NC(=O)NC1C (stereo not drawn)	.	.	.	.	.	.
CCOC(=O)c1ccc(NC(=O)C(=O)NCCc2ccc(OC)cc2)cc1	.	.	.	.	.	.
COc1ccc(C(=O)N2CCC(C(=O)Nc3ccccc3OC)CC2)cc1	.	.	.	.	.	.
C[C@@H]1CN([C@@H](C)CO)C(=O)CCCn2nncc2CO[C@H]1CN(C)S(C)(=O)=O	.	.	.	.	.	.
Cc1ccccc1OCc1nc2ccccc2c(=O)n1/N=C/c1cn[nH]c1-c1ccccc1	.	29.1	.	.	.	.
COc1ccc(NC(=O)CCN2CCN(S(=O)(=O)c3ccc(Br)cc3)CC2)cc1	.	.	.	.	.	.
O=C(CCN1C(=O)[C@@H]2Cc3ccccc3CN2C1=O)N[C@H](C(=O)O)c1ccccc1	.	.	.	.	.	.
Cc1ccc(Cl)cc1NC(=S)NCCCSC1CCCCC1	.	36.7	.	.	.	.
CCN(CC)S(=O)(=O)c1csc(C(=O)Nc2ccccn2)c1	.	.	.	27	.	.
CCC1CCCCN1CCCNC(=O)CNC(=O)c1nn(-c2ccc(OC)cc2)c(=O)c2ccccc12 (stereo not drawn)	.	40	.	.	.	.
CCCCNc1c([N+](=O)[O-])c(=O)n(C)c2ccccc12	.	.	.	.	.	.
COC(=O)c1ccc(CN2C(=O)NC(Cc3c[nH]c4ccccc34)C2=O)cc1 (stereo not drawn)	.	.	15.4	.	.	.
O=C(COc1ccccc1)Nc1ccncc1	.	.	.	.	.	.
CCC(=O)Nc1cc2c(cc1Cl)-c1ccccc1C2	.	.	.	.	.	.
CC(Oc1ccccc1)C(=O)OCC(=O)Nc1sccc1C(N)=O (stereo not drawn)	.	40	.	.	.	.
COc1ccccc1C1(O)C(=O)Nc2ccc(C)cc21 (stereo not drawn)	.	.	.	.	.	.
O=C(Cn1nnc(-c2ccc(Cl)cc2)n1)NCC1CCCCC1	.	.	.	.	.	.
Oc1ccccc1C1=NC(c2ccccc2)NC(c2ccccc2)C1 (stereo not drawn)	.	.	.	26	.	.
COC(=O)c1ccc(CSc2nc3ccccc3c(=O)n2CC(C)C)o1	.	.	.	.	.	.
COCC1CCN(C(=O)c2cc(COc3cccc4cnccc34)on2)CC1	.	.	.	.	.	.
SMILES	CHRM1 agonist	CHRM1 antagonist	CHO-K1 Ca ag	CHO-K1 Ca antag	CHO-K1 Ca PAM	M1 PAM
CCOc1ccc(S(=O)(=O)Nc2cnc3ccccc3c2)cc1	.	.	.	25	.	.
Cc1ccc(NC(=O)CN2C(=O)S/C(=C/c3ccncc3)C2=O)cc1	.	.	.	.	.	.
COc1ccc(NC(=O)COC(=O)c2c(NC(C)=O)sc(C)c2C)cc1	.	.	.	.	.	.
Brc1ccc2ncnc(Nc3cccc4ccccc34)c2c1	.	.	19	.	.	.
CCc1nn(CC(=O)NCCCN(CC)Cc2ccccc2)c(=O)c2cc3sccc3n12	.	43.6	.	.	.	.
CCc1ccc(C(C)NC(=S)NCc2ccc(F)cc2)cc1 (stereo not drawn)	.	40.3	.	.	.	.
O=C(NCc1ccccc1)/C(=C\c1ccc([N+](=O)[O-])cc1)NC(=O)c1ccco1	17	.	.	.	.	.
C=Cn1cc[n+](CC(=O)c2ccc(-c3ccccc3)cc2)c1	.	.	.	.	.	.
COc1ccccc1C(=O)NC1CC2CCCC(C1)N2Cc1ccccc1 (stereo not drawn)	.	39	.	.	.	.
c1ccc(OCCN2CCN(C(c3ccccc3)c3ccccc3)CC2)cc1	.	52	.	.	.	.
COc1ccc(C(=O)c2sc(Nc3ccccc3)nc2N)cc1	.	.	.	.	.	.
O=C(Nc1cccc(-c2nnc(-c3ccco3)o2)c1)c1ccccc1	.	.	.	.	.	.
C=CCn1c(C)cc(C(=O)COc2ccc(C)nc2[N+](=O)[O-])c1C	.	.	17.0	.	.	.
COC(=O)c1cc(OC)c(OC)cc1NC(=O)c1ccc(OC)cc1	.	.	20	26	.	.
COc1ccc(N2CCN(S(=O)(=O)c3cccc4nsnc34)CC2)cc1	.	.	.	.	.	.
Cc1ccc(-c2[nH]ncc2/C=N/n2c(COc3ccccc3)nc3ccccc3c2=O)cc1	.	29.4	.	.	.	.
O=S1(=O)NC(=NCC(c2ccco2)N2CCCCC2)c2ccccc21 (stereo not drawn)	.	57.2	.	.	.	.
CC(C)c1ccc(NC(=O)[C@@H](C)NC(=O)[C@@H]2Cc3ccccc3CN2)cc1	.	37.4	.	.	.	.
Cc1csc2ncnc(NNC(=O)c3ccc(Cl)cc3)c12	.	43	19	.	.	.
CCN1C(=O)/C(=C/c2ccc(OC)c(OC)c2)N=C1SCC(=O)NCc1ccco1	.	.	.	.	.	.
CSc1nn(-c2ccc(C(=O)OCC(=O)NC(=O)NC(C)C)cc2)c(=S)s1	.	.	.	.	.	.
O=C(CSC1CC(=O)N(c2ccc(C(=O)O)cc2)C1=O)Nc1ccc(Cl)cc1 (stereo not drawn)	.	.	.	.	.	.
CC(=O)Nc1ccc(NC(=O)C(C)OC(=O)/C(C#N)=C/c2ccc(N(C)C)cc2)cc1 (stereo not drawn)	.	28	.	.	.	.
C[n+]1c(/C=C/c2ccc(O)cc2)ccc2ccccc21	.	.	.	.	.	.
COc1cc([N+](=O)[O-])ccc1N=Nc1c(N)[nH]n(-c2ccccc2)c1=O	.	.	17	.	.	.
